Experimental data from PubChem BioAssay AID1561 (National Center for Advancing Translational Sciences (NCATS), 2009).
Activity calls are given as the source filed them. The call rests on the fitted dose curve; in most records, active means well fitted curve in the direction sought with a large enough effect; inactive means no such curve, though single readings can be large or run the other way.

Test: Secondary Assay for lipid storage modulators. Cytotoxcity
Details: Drosophila S3 cells viability, CellTiter-Glo luminescence, 24 h; series mostly up to 46.1 µM
Excerpt: NIH Molecular Libraries Probe Production Centers Network [MLPCN] NIH Chemical Genomics Center [NCGC] MLPCN Grant: TBA Assay Submitter (PI): Beller, Mathias; Max-Planck-Institut fur Biophysikalische Chemie, Germany. NCGC Assay Overview: Storing lipids as a reservoir for energy or the anabolism of elementary metabolites is a common feature of probably all cells and is conserved from bacteria to humans. The universal cellular lipid storage organelle is the so-called lipid storage droplet (LD). Although ubiquitous, LDs share a simple structure composed of a hydrophobic core that harbors the storage lipids, which is shielded by a droplet-specific phospholipid monolayer to which proteins are attached. The current model of LD biogenesis involves an incorporation of the lipid core into the membrane leaflets of the endoplasmic reticulum (ER) followed by a subsequent budding-like maturation of a LD, which ultimately pinches off. Once released, LD volume can increase by localized lipogenesis or fusion of existing droplet. Storage lipids are re-mobilized enzymatically by lipase activity. […]
Assay Protocol Summary: Cytotoxcity assay was performed with embryonic Drosophila S3 cells (Bloomington Drosophila Genomics Resource Center [DGRC]). […] Luminescence was detected on the Perkin Elmer ViewLux.

SMILES | outcome
COC(=O)c1ccccc1NC(=O)c1ccc(F)cc1 | inactive
